# Data: PubChem BioAssay (EPA / NIEHS)
# Where “and” joins values, the source holds several entries; their conditions need not be identical. Equal entries are not always repeated. Records with an inconclusive call do not appear. Calls of active or inactive are those of the source. How the source made its calls, unless noted: active means hit-call score of the fitted dose curve at least 0.9, where 1 is the maximum; inconclusive means response in the unintended direction; inactive means score below 0.9.
# Legend:
# [1] = TOX21_p53_BLA_p2_viability: Viability Assessment in the Tox21 HCT-116 p53 Agonism Beta-lactamase Assay, Phase 2 (AID 2283591);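 further: actives lower the ATP signal meaning cytotoxicity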
# Method in brief: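 Cytotoxicity readout: CellTiter-Glo ATP luminescence, 30 min at room temperature, after the beta-lactamase read. Cells were HCT116 exposed 16 h at 37C to compounds pin-transferred at 217-fold dilution from DMSO stocks.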
# [2] = target: Cellular tumor antigen p53 (Homo sapiens) (UniProt P04637); experiment: TOX21_p53_BLA_p2_ratio: Tox21 HCT-116 p53 Agonism Beta-lactamase Assay, Ratio, Phase 2 (AID 2283592)
# Method in brief: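 An inducible beta-lactamase reporter in HCT116 cells signals p53 pathway activation. After 16 h chemical exposure at 37C, cells load CCF4-AM substrate for 2 h at room temperature; activity is the cleaved/uncleaved emission ratio relative to DMSO.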
# [3] = TOX21_p53_BLA_p3_viability: Viability Assessment in the Tox21 HCT-116 p53 Agonism Beta-lactamase Assay, Phase 3 (AID 2283593);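 further: cells exposed to compound for 16 h before reading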
# Method in brief: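 Cellular ATP was quantified by CellTiter-Glo luminescence, read after 30 min at room temperature. Beforehand, HCT116 cells (4000/well) received compound 5 h post-seeding, 217-fold diluted from DMSO, then incubated 16 h at 37C.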
# [4] = target: Cellular tumor antigen p53 (Homo sapiens) (UniProt P04637); experiment: TOX21_p53_BLA_p3_ratio: Tox21 HCT-116 p53 Agonism Beta-lactamase Assay, Ratio, Phase 3 (AID 2283596)
# Method in brief: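 HCT116 p53-bla cells (4000/well) given compound in DMSO (217-fold dilution) after 5 h, incubated 16 h at 37C. CCF4-AM substrate 2 h at room temperature; 460/530 nm emission ratio, gain fitted against DMSO.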
# [5] = TOX21_p53_BLA_p4_viability: Viability Assessment in the Tox21 HCT-116 p53 Agonism Beta-lactamase Assay, Phase 4 (AID 2283597);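 further: hits lower the luminescence signal meaning cytotoxicity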
# Method in brief: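 Compound exposure of HCT116 cells lasts 16 h at 37C, 5% CO2, with DMSO stocks diluted 217-fold. Cellular ATP is then quantified by CellTiter-Glo luminescence after 30 min at room temperature.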
# [6] = target: Cellular tumor antigen p53 (Homo sapiens) (UniProt P04637); experiment: TOX21_p53_BLA_p5_ratio: Tox21 HCT-116 p53 Agonism Beta-lactamase Assay, Ratio, Phase 5 (AID 2283599)
# Method in brief: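 Beta-lactamase reporter ratio (blue 460 nm over green 530 nm, 405 nm excitation) after 2 h CCF4-AM loading, in HCT-116 cells exposed 16 h at 37 C to compounds pinned at 217-fold dilution. Increases relative to DMSO baseline scored.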
# [7] = TOX21_p53_BLA_p5_viability: Viability Assessment in the Tox21 HCT-116 p53 Agonism Beta-lactamase Assay, Phase 5 (AID 2283600)
# Method in brief: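 Counter-readout for cytotoxicity: ATP-dependent luminescence from CellTiter-Glo, read in the beta-lactamase wells after 30 min at RT, following a 16 h compound exposure at 37C.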
# [8] = target: Cellular tumor antigen p53 (Homo sapiens) (UniProt P04637); experiment: TOX21_p53_BLA_p4_ratio: Tox21 HCT-116 p53 Agonism Beta-lactamase Assay, Ratio, Phase 4 (AID 2283601)
# Method in brief: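 Signal is the blue/green (460nm/530nm) ratio of cleaved versus uncleaved CCF4-AM substrate, read after 2 h substrate loading. Cells were HCT116 carrying the p53-responsive beta-lactamase reporter, dosed 16 h at 37C, 5% CO2; CellTiter-Glo measured in parallel.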
# [9] = STM_H9_OrnCyssISnorm_ratio: Stemina devTOX quickPredict H9 human embryonic stem cell (hESC)-based Assay for Ornithine (ORN):Cystine (CYSS) Ratio (AID 2283714)
# Method in brief: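 Steps: H9 hESCs in pluripotent state dosed 72h, medium plus compound renewed every 24h; conditioned medium from the final 24h deproteinized in 40% acetonitrile; ORN and CYSS quantified by UPLC-HRMS with C13 spike-ins; ratio relative to vehicle.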
# [10] = STM_H9_NormalizedViability: Cytotoxicity Assessment at 120 hours in the Stemina devTOX quickPredict H9 human embryonic stem cell (hESC)-based Assay (AID 2283784)
# Method in brief: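 Pluripotent H9 cells dosed, fresh medium plus compound q24h → cell layer read by CellTiter-Fluor → RFU blank-corrected, normalized to DMSO 0.1% mean. Loss-of-signal fit, DMSO as baseline.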
# [11] = CCTE_Harrill_HTTr_Viability_MCF7: CCTE's 6-hour Cell Viability Assessment for the High-Throughput Transcriptomics (HTTr) Platform, in MCF-7 cells cultured in DMEM + 10% fetal bovine serum, Harrill Lab (AID 2284010; active means hit-call score of the fitted dose curve at least 0.9, where 1 is the maximum; inactive means score below 0.9)
# Method in brief: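 Cells were dosed with chemicals in an eight-point dilution series, imaged 6 hours later for propidium iodide uptake, and the endpoint was analyzed by bidirectional fitting against DMSO as negative control.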
# [12] = CCTE_Harrill_HTTr_Apoptosis_MCF7: CCTE's 6-hour Apoptosis Assessment for the High-Throughput Transcriptomics (HTTr) Platform, in MCF-7 cells cultured in DMEM + 10% fetal bovine serum, Harrill Lab (AID 2284011; active means hit-call score of the fitted dose curve at least 0.9, where 1 is the maximum; inactive means score below 0.9)
# Method in brief: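 Cells are dosed with test chemicals at eight concentrations and imaged 6 hours later for caspase-3/7 activity using a green fluorogenic detection reagent. Activity is fitted in both directions against DMSO controls.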
# [13] = CCTE_Harrill_HTTr_CellCount_MCF7: CCTE's Cell Proliferation Assessment for the High-Throughput Transcriptomics (HTTr) Platform, Harrill Lab (AID 2284012);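 further: count of Hoechst-stained nuclei per well by high-content imaging in MCF-7 cells; cells exposed to compound for six hours; intended direction is loss of nuclei count meaning fewer cells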
# Method in brief: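 Chemicals in eight-point dilution series are added to MCF-7 cells for six hours, nuclei are stained with Hoechst and imaged, and per-well nuclei counts are fitted in both directions relative to DMSO controls.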
# Sequence of Cellular tumor antigen p53 (Homo sapiens) (P04637 whole entry, looked up): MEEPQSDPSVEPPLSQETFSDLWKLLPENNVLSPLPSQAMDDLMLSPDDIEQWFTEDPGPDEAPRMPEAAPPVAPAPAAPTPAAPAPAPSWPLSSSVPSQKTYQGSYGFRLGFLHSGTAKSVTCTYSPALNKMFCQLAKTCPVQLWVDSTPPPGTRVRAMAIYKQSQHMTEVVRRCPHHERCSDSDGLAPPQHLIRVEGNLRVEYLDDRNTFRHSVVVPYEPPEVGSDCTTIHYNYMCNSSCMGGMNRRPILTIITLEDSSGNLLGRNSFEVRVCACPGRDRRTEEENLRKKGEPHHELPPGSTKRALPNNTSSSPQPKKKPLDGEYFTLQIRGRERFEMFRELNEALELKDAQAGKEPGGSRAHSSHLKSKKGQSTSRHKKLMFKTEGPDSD
structure (smiles),measurement,setting,value
CNC(=O)Oc1ccccc1C(=O)Nc1ccccc1,outcome,[1],inactive
same,outcome,[2],inactive
same,outcome,[3],inactive
same,outcome,[4],inactive
same,outcome,[5],inactive
same,outcome,[6],inactive
same,outcome,[7],inactive
same,outcome,[8],inactive
CC[n+]1c(-c2ccccc2)c2cc(N)ccc2c2ccc(N)cc21,outcome,[1],inactive
same,AC50,[2],1.43 µM (active) and 9.38 µM (active) and 2.95 µM (active)
same,outcome,[3],inactive
same,AC50,[4],3.51 µM (active) and 14.1 µM (active) and 6.74 µM (active)
same,outcome,[5],inactive
Oc1ccc(C(=C(Cl)Cl)c2ccc(O)cc2)cc1,outcome,[1],inactive
same,AC50,[2],41.2 µM (active)
same,outcome,[3],inactive
same,outcome,[4],inactive
same,AC50,[5],77.7 µM (active)
same,outcome,[6],inactive
same,outcome,[7],inactive
same,AC50,[8],72.4 µM (active)
CCC1(CC)C(=O)NC(=O)N(C)C1=O,outcome,[1],inactive
same,outcome,[2],inactive
same,outcome,[3],inactive
same,outcome,[4],inactive
same,outcome,[5],inactive
same,outcome,[6],inactive
COC(=O)[C@]12CCC(C)(C)C[C@H]1[C@H]1C(=O)C=C3[C@@]4(C)C=C(C#N)C(=O)C(C)(C)[C@@H]4CC[C@@]3(C)[C@]1(C)CC2,AC50,[1],1.83 µM (active)
same,AC50,[2],29.2 µM (active)
same,AC50,[3],1.37 µM (active)
same,AC50,[4],15.3 µM (active)
same,AC50,[5],1.99 µM (active)
same,AC50,[6],31.7 µM (active)
same,AC50,[7],2.57 µM (active)
same,AC50,[8],7.4 µM (active)
N#CCBr,outcome,[1],inactive
same,outcome,[2],inactive
same,outcome,[3],inactive
same,outcome,[4],inactive
CCCCCc1cc(O)c2c(c1)OC(C)(C)[C@@H]1CCC(C)=C[C@@H]21,AC50,[1],24.4 µM (active)
same,AC50,[2],41.7 µM (active)
same,AC50,[3],23.4 µM (active)
same,AC50,[4],40.4 µM (active)
same,AC50,[5],21.4 µM (active)
same,AC50,[6],43.1 µM (active)
same,AC50,[7],32.8 µM (active)
same,AC50,[8],40 µM (active)
CCC(=O)O[C@]1(c2ccccc2)CCN(C)C[C@H]1C,outcome,[1],inactive
same,outcome,[2],inactive
same,outcome,[3],inactive
same,outcome,[4],inactive
same,outcome,[5],inactive
same,outcome,[6],inactive
same,outcome,[7],inactive
same,outcome,[8],inactive
CC(O)C(=O)[O][Hg][c]1ccccc1 (stereo not given),AC50,[1],2.69 µM (active)
same,AC50,[2],9.88 µM (active)
same,AC50,[3],0.648 µM (active)
same,AC50,[4],2.21 µM (active)
same,AC50,[5],3.87 µM (active)
same,AC50,[6],2.92 µM (active)
same,AC50,[7],1.59 µM (active)
same,AC50,[8],5.92 µM (active)
O=CC=Cc1ccccc1,outcome,[1],inactive
same,outcome,[2],inactive
same,outcome,[3],inactive
same,outcome,[4],inactive
same,outcome,[5],inactive
same,outcome,[6],inactive
same,outcome,[7],inactive
same,outcome,[8],inactive
same,AC50,[9],83.9 µM (active)
same,AC50,[10],93.6 µM (active)
same,outcome,[11],inactive
same,outcome,[12],inactive
same,outcome,[13],inactive
CCCC(Cn1cncn1)c1ccc(Cl)cc1Cl (stereo not given),outcome,[1],inactive
same,AC50,[2],75.6 µM (active)
same,outcome,[3],inactive
same,AC50,[4],85.7 µM (active)
same,outcome,[5],inactive
same,outcome,[6],inactive
same,outcome,[7],inactive
same,AC50,[8],75.2 µM (active)
CN[C@@H]1C[C@@H](c2ccc(Cl)c(Cl)c2)c2ccccc21,outcome,[1],inactive
same,outcome,[2],inactive
same,outcome,[3],inactive
same,outcome,[4],inactive
same,AC50,[5],33.9 µM (active)
same,outcome,[6],inactive
same,outcome,[7],inactive
same,outcome,[8],inactive
C/C(=C\c1csc(C)n1)[C@@H]1C[C@@H]2O[C@]2(C)CCC[C@H](C)[C@H](O)[C@@H](C)C(=O)C(C)(C)[C@@H](O)CC(=O)O1,outcome,[1],inactive
same,AC50,[2],0.0698 µM (active)
same,outcome,[3],inactive
same,AC50,[4],0.0123 µM (active)
same,outcome,[5],inactive
same,AC50,[6],0.732 µM (active)
same,outcome,[7],inactive
same,AC50,[8],0.0121 µM (active)
Oc1c(Br)c(Br)c(Br)c(Br)c1Br,outcome,[1],inactive
same,AC50,[2],1.56 µM (active)
same,outcome,[3],inactive
same,AC50,[4],0.886 µM (active)
same,outcome,[5],inactive
same,outcome,[6],inactive
same,outcome,[7],inactive
same,outcome,[8],inactive
CN,outcome,[1],inactive
same,outcome,[2],inactive
same,outcome,[3],inactive
same,outcome,[4],inactive
same,outcome,[5],inactive
same,outcome,[6],inactive
same,outcome,[7],inactive
same,outcome,[8],inactive
Oc1cccc[c]1[Hg][Cl],AC50,[1],4.03 µM (active)
same,AC50,[2],8.58 µM (active)
same,AC50,[3],9.5 µM (active)
same,AC50,[4],18.6 µM (active)
same,AC50,[5],4.24 µM (active)
same,AC50,[6],6.39 µM (active)
same,AC50,[7],3.94 µM (active)
same,AC50,[8],8.72 µM (active)
Clc1ccc(CSC(Cn2ccnc2)c2ccc(Cl)cc2Cl)cc1 (stereo not given),outcome,[1],inactive
same,AC50,[2],17.7 µM (active)
same,outcome,[3],inactive
same,outcome,[4],inactive
same,outcome,[5],inactive
same,outcome,[6],inactive
same,outcome,[7],inactive
same,AC50,[8],15.4 µM (active)
CCCC(=O)OC(C(Cl)(Cl)Cl)P(=O)(OC)OC (stereo not given),outcome,[1],inactive
same,outcome,[2],inactive
same,outcome,[3],inactive
same,outcome,[4],inactive
same,outcome,[5],inactive
same,outcome,[6],inactive
same,outcome,[7],inactive
same,outcome,[8],inactive
BrCC(Br)C1CCC(Br)C(Br)C1 (stereo not given),outcome,[1],inactive
same,outcome,[2],inactive
same,outcome,[3],inactive
same,outcome,[4],inactive
same,outcome,[5],inactive
same,outcome,[6],inactive
same,outcome,[7],inactive
same,outcome,[8],inactive
S=C=S,outcome,[1],inactive
same,outcome,[2],inactive
same,outcome,[3],inactive
same,outcome,[4],inactive
same,outcome,[5],inactive
same,outcome,[6],inactive
same,outcome,[7],inactive
same,outcome,[8],inactive
Nc1ccc(Cc2ccc(N)c(Cl)c2)cc1Cl,outcome,[1],inactive
same,AC50,[2],68.5 µM (active)
same,AC50,[3],77.1 µM (active)
same,AC50,[4],71.5 µM (active)
same,outcome,[5],inactive
same,outcome,[6],inactive
same,outcome,[7],inactive
same,outcome,[8],inactive
CC(O)CN1CCN(CC(=O)[O-])CCN(CC(=O)[O-])CCN(CC(=O)[O-])CC1.[Gd+3] (stereo not given),outcome,[1],inactive
same,outcome,[2],inactive
same,outcome,[3],inactive
same,outcome,[4],inactive
same,outcome,[5],inactive
same,outcome,[6],inactive
same,outcome,[7],inactive
same,outcome,[8],inactive
Oc1cc(Cl)c(Cl)c(Cl)c1,AC50,[1],44.1 µM (active)
same,AC50,[2],10.2 µM (active)
same,outcome,[3],inactive
same,AC50,[4],17.3 µM (active)
same,AC50,[5],69.4 µM (active)
same,AC50,[6],13.2 µM (active)
same,outcome,[7],inactive
same,AC50,[8],37.5 µM (active)
